Laboratory results from PubChem BioAssay (Tox21).
Values joined by “and” are separate entries in the source; they are usually repeats but may differ in a detail not shown here. Equal values may be shown once. Records with an inconclusive call do not appear. A call without a number means that no potency is given here. The source holds several records for some structures; these can differ, active in one and inactive in another. Active and inactive are the calls of the source. Unless noted, the call rests on the fitted dose curve.

Assays:
[1] = Nuclear factor erythroid 2-related factor 2/antioxidant responsive element (Nrf2/ARE) small molecule agonists: qHTS cell viability counter screen in human keratinocytes (AID 1919968; active means well fitted curve in the direction sought with a large enough effect in the repeat runs; an effect the other way counts as inactive or inconclusive; further: nearly all actives have a fitted effect of over 55% in size; further: potency means the concentration at half of the fitted maximal effect)
Outline: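 KeratinoSens HaCaT cells, 1,500/well, preincubated 5 h, then exposed to compounds in DMSO for 23 h at 37 C/5% CO2. Viability read as CellTiter-Fluor fluorescence after 1 h, in the same wells as the ARE-luciferase read.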

[2] = Nuclear factor erythroid 2-related factor 2/antioxidant responsive element (Nrf2/ARE) small molecule agonists: luciferase reporter gene qHTS assay in human keratinocytes (AID 1919969); further: nearly all actives have a fitted effect of over 35% in size; further: potency means the concentration at half of the fitted maximal effect
[3] = target: Gonadotropin-releasing hormone receptor (Homo sapiens) (UniProt P30968); test: Human gonadotropin-releasing hormone receptor (GnRHR) small molecule agonists, calcium flux assay in GnRHR-HEK293 cells (AID 1920063); further: nearly all actives have a fitted effect of over 35% in size
Chain of Gonadotropin-releasing hormone receptor (Homo sapiens) (P30968 whole entry, looked up): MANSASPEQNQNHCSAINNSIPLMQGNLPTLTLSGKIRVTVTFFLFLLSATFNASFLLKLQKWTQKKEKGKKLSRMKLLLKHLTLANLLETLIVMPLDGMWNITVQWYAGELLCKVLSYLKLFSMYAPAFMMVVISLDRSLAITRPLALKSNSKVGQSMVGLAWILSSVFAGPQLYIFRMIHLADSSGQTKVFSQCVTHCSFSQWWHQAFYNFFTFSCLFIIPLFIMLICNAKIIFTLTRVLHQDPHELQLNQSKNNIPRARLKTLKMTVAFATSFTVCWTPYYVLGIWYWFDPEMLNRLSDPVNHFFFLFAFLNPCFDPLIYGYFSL
Outline: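 HEK293 cells stably expressing human GnRHR were dye-loaded for 1 h at 37 C. Compound was added in agonist mode and fluorescence (Ex/Em 480/540) recorded kinetically for 3 min. Fifteen concentrations, triplicates.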

[4] = target: KiSS-1 receptor (Homo sapiens) (UniProt Q969F8); test: Human kisspeptin (KISS1R) small molecule agonists, calcium flux assay in KISS1R-HEK293 cells (AID 1920064; active means well fitted curve in the direction sought with a large enough effect in the repeat runs; an effect the other way counts as inactive or inconclusive)
Chain of KiSS-1 receptor (Homo sapiens) (Q969F8 whole entry, looked up): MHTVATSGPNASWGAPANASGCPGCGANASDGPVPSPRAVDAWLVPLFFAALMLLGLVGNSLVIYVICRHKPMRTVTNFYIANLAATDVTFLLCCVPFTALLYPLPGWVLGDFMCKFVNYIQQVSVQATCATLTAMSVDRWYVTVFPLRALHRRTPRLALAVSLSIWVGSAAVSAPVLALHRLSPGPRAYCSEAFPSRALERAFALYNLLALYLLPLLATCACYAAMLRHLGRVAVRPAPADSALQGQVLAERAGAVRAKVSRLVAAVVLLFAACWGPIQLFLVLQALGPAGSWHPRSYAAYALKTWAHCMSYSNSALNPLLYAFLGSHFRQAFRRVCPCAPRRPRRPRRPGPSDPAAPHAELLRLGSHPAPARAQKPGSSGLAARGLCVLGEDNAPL
Outline: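 HEK293 cells stably expressing human KISS1R were loaded with calcium dye for 1 h at 37 C, then given compound; fluorescence (Ex/Em 480/540) was read kinetically for 3 min. Fifteen concentrations, triplicate.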

[5] = G protein-coupled receptor (GPCR) small molecule agonists, calcium flux assay: HEK293 wild type cell line counter screen (AID 1920065)
Outline: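 Wild-type HEK293 cells plated 18 h, loaded with calcium dye 1 h at 37 C, then compounds added in agonist mode (ATP as positive control). Kinetic fluorescence Ex/Em 480/540 recorded 3 min at 1 sec intervals; 15 concentrations, triplicate.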

[6] = p53 small molecule agonists, cell-based qHTS assay with human liver microsomes: qHTS cell viability counter screen (AID 1963579); further: nearly all actives have a fitted effect of over 45% in size; further: potency means the concentration at half of the fitted maximal effect
Outline: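 p53RE-bla cells, 4,000/well, dosed 5 hours after plating, with human liver microsomes (0.5 mg/mL final) plus NADPH (0.5 mg/mL final), 16 hours at 37 C. Viability read as CellTiter-Glo luminescence after 30 min at room temperature.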

[7] = p53 small molecule agonists, cell-based qHTS assay: qHTS cell viability counter screen (AID 1963581); further: nearly all actives have a fitted effect of over 45% in size; further: potency means the concentration at half of the fitted maximal effect
Outline: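 p53RE-bla HCT-116 cells, compounds added 5 h after plating and incubated 16 h at 37 C. Cytotoxicity measured in the same wells as intracellular ATP by CellTiter-Glo luminescence after 30 min at room temperature.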

[8] = target: 5-hydroxytryptamine receptor 2A (Homo sapiens) (UniProt P28223); test: 5-hydroxytryptamine receptor 2A (HTR2A) small molecule antagonists, cell-based qHTS assay (AID 1963586); further: nearly all actives have a fitted effect of over 45% in size
Chain of 5-hydroxytryptamine receptor 2A (Homo sapiens) (P28223 whole entry, looked up): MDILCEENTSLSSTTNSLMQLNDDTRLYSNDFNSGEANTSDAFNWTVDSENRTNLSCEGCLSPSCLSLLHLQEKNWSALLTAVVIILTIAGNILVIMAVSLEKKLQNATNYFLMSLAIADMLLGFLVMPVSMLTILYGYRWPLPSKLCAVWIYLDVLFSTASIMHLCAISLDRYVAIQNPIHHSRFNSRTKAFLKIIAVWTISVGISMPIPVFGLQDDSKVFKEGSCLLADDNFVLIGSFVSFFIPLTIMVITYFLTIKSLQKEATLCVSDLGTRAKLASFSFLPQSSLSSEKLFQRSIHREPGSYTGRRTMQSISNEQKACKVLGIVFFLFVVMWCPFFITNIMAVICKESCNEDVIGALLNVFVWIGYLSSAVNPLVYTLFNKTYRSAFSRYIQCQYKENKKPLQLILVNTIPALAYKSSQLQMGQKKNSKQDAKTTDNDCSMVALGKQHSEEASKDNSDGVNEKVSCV
Outline: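 Antagonist-mode intracellular calcium assay: DOI (4 nM) added after 5 min compound pre-incubation at room temperature to dye-loaded HTR2A-CHO cells. Fluorescence followed for 3 min, sampled every second.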

[9] = target: 5-hydroxytryptamine receptor 2A (Homo sapiens) (UniProt P28223); test: 5-hydroxytryptamine receptor 2A (HTR2A) small molecule agonists, cell-based qHTS assay (AID 1963587); further: nearly all actives have a fitted effect of over 30% in size
Outline: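 HTR2A-CHO cells, plated 18 h at 37 C/5% CO2, dye-loaded 1 h at 37 C; compounds in DMSO added by pin tool (agonist mode). Intracellular calcium flux read as kinetic fluorescence on FDSS over 2 min at 1 s intervals.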

[10] = target: Muscarinic acetylcholine receptor M1 (Homo sapiens) (UniProt P11229); test: Cholinergic receptor muscarinic 1 (CHRM1) small molecule antagonists, cell-based qHTS assay (AID 1963588); further: nearly all actives have a fitted effect of over 40% in size; further: potency means the concentration at half of the fitted maximal effect
Chain of Muscarinic acetylcholine receptor M1 (Homo sapiens) (P11229 whole entry, looked up): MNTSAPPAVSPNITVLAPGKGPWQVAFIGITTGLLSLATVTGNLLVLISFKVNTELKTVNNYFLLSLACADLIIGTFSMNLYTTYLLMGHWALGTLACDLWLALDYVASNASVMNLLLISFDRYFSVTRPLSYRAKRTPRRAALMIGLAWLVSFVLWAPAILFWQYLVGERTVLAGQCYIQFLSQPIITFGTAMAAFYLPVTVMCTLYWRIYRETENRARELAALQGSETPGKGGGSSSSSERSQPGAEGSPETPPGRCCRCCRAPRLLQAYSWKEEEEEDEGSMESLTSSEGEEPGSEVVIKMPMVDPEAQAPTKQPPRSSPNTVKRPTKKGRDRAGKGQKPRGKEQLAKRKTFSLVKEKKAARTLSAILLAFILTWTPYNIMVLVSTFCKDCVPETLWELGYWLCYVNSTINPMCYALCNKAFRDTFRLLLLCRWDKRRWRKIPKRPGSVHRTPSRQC
Outline: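 CHRM1-CHO calcium-flux assay, antagonist mode. Cells were seeded 18 h, dye-loaded 1 h at 37 C and given compound for 5 min at RT, then acetylcholine was added at 50nM. FDSS fluorescence was read 3 min; 15 concentrations, three runs.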

[11] = target: Muscarinic acetylcholine receptor M1 (Homo sapiens) (UniProt P11229); test: Cholinergic receptor muscarinic 1 (CHRM1) small molecule agonists, cell-based qHTS assay (AID 1963589); further: nearly all actives have a fitted effect of over 35% in size
Outline: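 CHO cells stably expressing human CHRM1 were loaded with calcium dye for 1 h at 37 C, then compound was added in agonist mode. Intracellular calcium fluorescence was followed kinetically at 1 s intervals. Fifteen concentrations were tested in three independent runs.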

[12] = cAMP Responsive Elements (CRE) small molecule agonists, cell-based qHTS assay (AID 1963590)
Outline: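 CRE-bla HEK 293T cells, 2,000/well in DMEM with 10% dialyzed FBS and 25 mM HEPES, pre-incubated 18 h at 37 C, then exposed to compound 3 h at 37 C. Beta-lactamase reporter read with LiveBLAzer B/G FRET substrate after 2 h at room temperature.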

[13] = cAMP Responsive Elements (CRE) small molecule antagonists, cell-based qHTS assay (AID 1963591; active means well fitted inhibition curve with a large enough effect in the signal ratio in the repeat runs, not every such curve was filed as active; the % refers to the signal ratio)
Outline: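 CRE-bla HEK293T cells plated 18 h, then given compound plus NKH477 at 0.25 uM final for 3 h at 37C. Beta-lactamase reporter read with LiveBLAzer B/G FRET substrate after 2 h at room temperature.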

[14] = target: Beta-2 adrenergic receptor (Homo sapiens) (UniProt P07550); test: Adrenergic beta2 receptor (ADRB2) small molecule antagonists, cell-based qHTS assay (AID 1963592); further: nearly all actives have a fitted effect of over 50% in size; further: potency means the concentration at half of the fitted maximal effect
Chain of Beta-2 adrenergic receptor (Homo sapiens) (P07550 whole entry, looked up): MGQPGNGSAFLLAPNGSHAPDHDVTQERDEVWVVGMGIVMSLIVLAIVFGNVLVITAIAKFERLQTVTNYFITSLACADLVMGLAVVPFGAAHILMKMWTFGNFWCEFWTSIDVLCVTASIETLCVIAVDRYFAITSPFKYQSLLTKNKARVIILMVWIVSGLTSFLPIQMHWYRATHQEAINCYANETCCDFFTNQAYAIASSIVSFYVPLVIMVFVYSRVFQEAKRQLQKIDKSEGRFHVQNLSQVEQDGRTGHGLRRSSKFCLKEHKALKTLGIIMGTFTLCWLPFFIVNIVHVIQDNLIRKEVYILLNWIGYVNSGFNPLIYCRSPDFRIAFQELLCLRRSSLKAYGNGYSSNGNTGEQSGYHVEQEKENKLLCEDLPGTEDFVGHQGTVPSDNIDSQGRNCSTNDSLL
Outline: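 Cells (CHO, stable ADRB2 overexpression) incubated 18-20hr at 37C; compounds added from DMSO; agonist mix (1nM isoproterenol, 100uM IBMX, 25uM Ro-20-1724) added; 0.5hr RT; d2-cAMP and anti-cAMP-cryptate added; 1hr RT; 665/615 nm read.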

[15] = target: D(2) dopamine receptor (Homo sapiens) (UniProt P14416); test: Dopamine D2 receptor (DRD2) small molecule agonists, cell-based qHTS assay (AID 1963594); further: nearly all actives have a fitted effect of over 35% in size
Chain of D(2) dopamine receptor (Homo sapiens) (P14416 whole entry, looked up): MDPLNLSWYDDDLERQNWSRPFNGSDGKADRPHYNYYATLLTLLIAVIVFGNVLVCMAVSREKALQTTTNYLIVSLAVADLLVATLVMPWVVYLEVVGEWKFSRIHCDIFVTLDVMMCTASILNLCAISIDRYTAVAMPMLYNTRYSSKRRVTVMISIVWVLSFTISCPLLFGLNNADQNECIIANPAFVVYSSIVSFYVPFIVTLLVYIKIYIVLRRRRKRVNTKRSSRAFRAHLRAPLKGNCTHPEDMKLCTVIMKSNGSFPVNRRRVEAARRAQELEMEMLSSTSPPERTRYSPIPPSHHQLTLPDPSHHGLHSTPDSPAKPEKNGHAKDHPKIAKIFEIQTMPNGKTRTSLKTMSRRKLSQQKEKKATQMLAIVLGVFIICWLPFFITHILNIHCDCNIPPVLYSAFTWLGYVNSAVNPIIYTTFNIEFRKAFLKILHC
Outline: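 HEK293 cells stably expressing DRD2 were cultured 24 h at 37 C, then given Ro20-1724 (0.1 mM final) and compounds for 10 min at room temperature. NKH477 (200nM) was then added for 30 min. cAMP was read by HTRF.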

[16] = p53 small molecule agonists, cell-based qHTS assay with human liver microsomes (AID 1963577)
Outline: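 p53RE-bla cells, 4,000/well, compound added after 5 h, with human liver microsomes 0.5 mg/mL and NADPH 0.5 mg/mL final; 16 h at 37 C, then LiveBLAzer 2 h RT, fluorescence.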

[17] = p53 small molecule agonists, cell-based qHTS assay with rat liver microsomes (AID 1963578)
Outline: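 p53RE-bla cells, 4,000/well, pre-incubated 5 h, then given compounds plus rat liver microsomes (0.5 mg/mL final) and NADPH (0.5 mg/mL final). Incubation 16 h at 37 C; beta-lactamase reporter read by LiveBLAzer fluorescence after 2 h at room temperature.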

[18] = p53 small molecule agonists, cell-based qHTS assay with rat liver microsomes: qHTS cell viability counter screen (AID 1963580); further: nearly all actives have a fitted effect of over 45% in size
Outline: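 In HCT-116 cells carrying a p53 response element-bla reporter, compounds were metabolically activated in situ by rat liver microsomes with NADPH over 16 h. Cell ATP content then served as the cytotoxicity measure.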

[19] = target: D(2) dopamine receptor (Homo sapiens) (UniProt P14416); test: Dopamine D2 receptor (DRD2) small molecule antagonists, cell-based qHTS assay (AID 1963595; active means well fitted inhibition curve with a large enough effect in the signal ratio in the repeat runs, with a control signal flat; the % refers to the signal ratio; further: potency means the concentration at half of the fitted maximal effect)
Outline: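 Cells were plated and grown for 24 h at 37 °C. Ro20-1724 (0.1 mM final) went in first, then compound for 10 min. NKH477 (200 nM) with quinpirole (12 nM) followed for 30 min at RT, then HTRF detection reagents for 1 h.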

[20] = target: Beta-2 adrenergic receptor (Homo sapiens) (UniProt P07550); test: Adrenergic beta2 receptor (ADRB2) small molecule agonists, cell-based qHTS assay (AID 1963593);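 further: CHO cells stably overexpressing human ADRB2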
Outline: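 CHO cells stably over-expressing ADRB2 were plated overnight at 37C, then dosed with compounds plus a stimulation mix containing 100uM IBMX and 25uM Ro-20-1724 for 0.5hr at room temperature. cAMP was measured by HTRF competition, 1hr.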

Row | SMILES | Potency [1] | Potency [2] | Potency [3] | Potency [4] | Potency [5] | Potency [6] | Potency [7] | Potency [8] | Potency [9] | Potency [10] | Potency [11] | Potency [12] | Potency [13] | Potency [14] | Potency [15] | Potency [16] | Potency [17] | Potency [18] | Potency [19] | Potency [20]
1 | O=[N+]([O-])c1ccc(Cl)c(Cl)c1 | inactive | inactive | inactive | inactive | inactive | inactive | inactive | inactive | inactive | inactive | inactive | inactive | inactive | inactive | inactive | – | – | – | – | –
2 | CCCCc1c(C)nc(NCC)[nH]c1=O | inactive | inactive | inactive | inactive | – | inactive | inactive | inactive | inactive | inactive | – | inactive | inactive | – | inactive | inactive | inactive | inactive | inactive | –
3 | OC[C@@H](O)[C@H]1O[C@@H]2O[C@H](C(Cl)(Cl)Cl)O[C@@H]2[C@H]1O | inactive | inactive | inactive | inactive | inactive | inactive | inactive | inactive | inactive | inactive | inactive | – | inactive | inactive | inactive | – | – | – | inactive | –
4 | CCCn1cc[n+](C)c1 | inactive | inactive | inactive | inactive | inactive | inactive | inactive | inactive | inactive | inactive | inactive | inactive | inactive | inactive | inactive | – | – | – | inactive | inactive
5 | CC(C)(c1ccccc1)c1ccc(O)c(C(C)(C)c2ccccc2)c1 | 13.6 µM (active) and 30.6 µM (active) | inactive and 7.7 µM (active) | inactive | inactive | inactive | 40.4 µM (active) and inactive | 14.3 µM (active) and 45.8 µM (active) | inactive | inactive | inactive | inactive | – | – | – | inactive | – | – | – | 54 µM (active) | –
6 | CC(C)N(C(=O)SCC(Cl)=C(Cl)Cl)C(C)C | inactive | inactive | inactive | – | inactive | inactive | inactive | inactive | – | 23.4 µM (active) | inactive | inactive | inactive | – | inactive | inactive | inactive | inactive | – | –
7 | CC(C)OC(=S)S | 30.6 µM (active) | 15.4 µM (active) | inactive | – | inactive | inactive | inactive | inactive | inactive | inactive | inactive | inactive | inactive | inactive | inactive | inactive | inactive | inactive | inactive | –
8 | OC(c1ccc(Cl)cc1)(c1cncnc1)c1ccccc1Cl (centres undefined) | inactive | 24.8 µM (active) and inactive | inactive | – | inactive | inactive | inactive | inactive | inactive | inactive | inactive | inactive | – | 69.8 µM (active) | inactive | inactive | inactive | inactive | inactive | –
9 | O=C(O)C(F)(F)C(F)(F)C(F)(F)C(F)(F)C(F)(F)C(F)(F)C(F)(F)F | inactive | inactive | inactive | – | inactive | inactive | inactive | inactive | inactive | inactive | – | inactive | inactive | inactive | inactive | inactive | inactive | inactive | inactive | inactive
10 | CCCC[n+]1cccc(C)c1 | inactive | inactive | inactive | – | inactive | inactive | inactive | inactive | inactive | inactive | inactive | inactive | inactive | – | inactive | inactive | inactive | inactive | inactive | inactive
11 | O=S(=O)(O)C(F)(F)C(F)(F)C(F)(F)C(F)(F)C(F)(F)C(F)(F)C(F)(F)C(F)(F)F | inactive and 61.1 µM (active) | inactive and 61.1 µM (active) | inactive | – | inactive | inactive | inactive | – | inactive | inactive | inactive | inactive | inactive | inactive | inactive | inactive | inactive | inactive | inactive | –
12 | OCCOc1ccccc1 | inactive | inactive | inactive | – | inactive | inactive | inactive | inactive | inactive | inactive | – | inactive | inactive | inactive | inactive | inactive | inactive | inactive | inactive | inactive
13 | CC(=O)C(Cl)Cl | inactive | inactive | inactive | – | inactive | inactive | inactive | inactive | inactive | inactive | inactive | inactive | inactive | inactive | inactive | inactive | inactive | – | – | inactive
